From PubChem BioAssay AID1159580 (chemical genetic matrix, 2015)
In all, about 5,500 compounds went through this assay and about 2,000 (36%) were called active. Roughly 18% stayed inconclusive and do not appear here. No stated cut-off is given here; in the data, active means normalized growth mostly below about 0.91 (no sharp cut-off); inconclusive means no clear call, values can overlap the other calls; inactive means mostly above about 0.92. The list shows a part of the results.

Test: chemical genetic growth profiling, strain panel (AID 1159580);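 further: tested at 20 µM; growth read once vehicle control cultures reached saturation at 30 °C; 1 = growth at the plate median or of vehicle wells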
Conditions: S. cerevisiae deletion strains, growth OD
[1] = locus YAL040C, strain CLN3, stronger effect = lower value
[2] = locus YCL061C, strain MRC1 (second series), stronger effect = lower value
[3] = locus YDR363W, strain ESC2, stronger effect = lower value
[4] = locus YER002W, strain NOP16, stronger effect = lower value
[5] = locus YMR307W, strain GAS1, stronger effect = lower value
[6] = locus YNL153C, strain GIM3, stronger effect = lower value
[7] = locus YNL175C, strain NOP13, stronger effect = lower value
[8] = locus YNL197C, strain WHI3, stronger effect = lower value
[9] = locus YNL224C, strain SQS1, stronger effect = lower value
[10] = locus YOR083W, strain WHI5 (second series), stronger effect = lower value
[11] = locus YPL055C, strain LGE1, stronger effect = lower value
[12] = locus YPL241C, strain CIN2, stronger effect = lower value
[13] = locus YAR019C, strain CDC15, stronger effect = lower value
[14] = locus YBL105C, strain PKC1, stronger effect = lower value
[15] = locus YBR135W, strain CKS1, stronger effect = lower value
[16] = locus YBR136W, strain MEC1, stronger effect = lower value
[17] = locus YBR160W, strain CDC28, stronger effect = lower value
[18] = locus YDL017W, strain CDC7, stronger effect = lower value
[19] = locus YDL028C, strain MPS1, stronger effect = lower value
[20] = locus YDL101C, strain DUN1, stronger effect = lower value
[21] = locus YDL108W, strain KIN28, stronger effect = lower value
[22] = locus YDL132W, strain cdc53, stronger effect = lower value
[23] = locus YDL214C, strain PRR2, stronger effect = lower value
[24] = locus YDR052C, strain DBF4, stronger effect = lower value
[25] = locus YDR054C, strain cdc34, stronger effect = lower value
[26] = locus YDR226W, strain ADK1, stronger effect = lower value
[27] = locus YDR477W, strain SNF1, stronger effect = lower value
[28] = locus YER123W, strain YCK3, stronger effect = lower value
[29] = locus YER133W, strain GLC7, stronger effect = lower value
[30] = locus YFL009W, strain cdc4, stronger effect = lower value
[31] = locus YFL029C, strain CAK1, stronger effect = lower value
[32] = locus YFR003C, strain YPI1, stronger effect = lower value
[33] = locus YFR019W, strain FAB1, stronger effect = lower value
[34] = locus YFR028C, strain CDC14, stronger effect = lower value
[35] = locus YGR040W, strain KSS1, stronger effect = lower value
[36] = locus YGR052W, strain FMP48, stronger effect = lower value
[37] = locus YGR092W, strain DBF2, stronger effect = lower value
[38] = locus YHR030C, strain SLT2, stronger effect = lower value
[39] = locus YHR079C, strain IRE1, stronger effect = lower value
[40] = locus YHR082C, strain KSP1, stronger effect = lower value
[41] = locus YHR205W, strain SCH9, stronger effect = lower value
[42] = locus YIL147C, strain SLN1, stronger effect = lower value
[43] = locus YJL095W, strain BCK1, stronger effect = lower value
[44] = locus YJL128C, strain PBS2, stronger effect = lower value
[45] = locus YJL157C, strain FAR1, stronger effect = lower value
[46] = locus YJR016C, strain ILV3, stronger effect = lower value
[47] = locus YJR066W, strain TOR1 (second series), stronger effect = lower value
[48] = locus YJR066W, strain TOR1, stronger effect = lower value
[49] = locus YKL048C, strain ELM1, stronger effect = lower value
[50] = locus YKL067W, strain YNK1, stronger effect = lower value
[51] = locus YKL101W, strain HSL1, stronger effect = lower value
[52] = locus YKL193C, strain SDS22, stronger effect = lower value
[53] = locus YKL203C, strain TOR2, stronger effect = lower value
[54] = locus YLR113W, strain HOG1, stronger effect = lower value
[55] = locus YLR133W, strain CKI1, stronger effect = lower value
[56] = locus YLR403W, strain SFP1, stronger effect = lower value
[57] = locus YML070W, strain DAK1, stronger effect = lower value
[58] = locus YMR001C, strain CDC5, stronger effect = lower value
[59] = locus YMR205C, strain PFK2 (second series), stronger effect = lower value
[60] = locus YMR277W, strain FCP1, stronger effect = lower value
[61] = locus YNL006W, strain LST8, stronger effect = lower value
[62] = locus YNL020C, strain ARK1, stronger effect = lower value
[63] = locus YNL161W, strain CBK1, stronger effect = lower value
[64] = locus YNL183C, strain NPR1, stronger effect = lower value
[65] = locus YNL207W, strain RIO2, stronger effect = lower value
[66] = locus YNL222W, strain SSU72, stronger effect = lower value
[67] = locus YNL307C, strain MCK1 (second series), stronger effect = lower value
[68] = locus YOL078W, strain AVO1, stronger effect = lower value
[69] = locus YOL136C, strain PFK27, stronger effect = lower value
[70] = locus YOR061W, strain CKA2, stronger effect = lower value
[71] = locus YOR119C, strain RIO1, stronger effect = lower value
[72] = locus YOR231W, strain MKK1, stronger effect = lower value
[73] = locus YOR329C, strain SCD5, stronger effect = lower value
[74] = locus YPL031C, strain PHO85, stronger effect = lower value
[75] = locus YPL153C, strain RAD53, stronger effect = lower value
[76] = locus YPL204W, strain HRR25, stronger effect = lower value
[77] = locus YPL209C, strain IPL1, stronger effect = lower value
[78] = locus YPL256C, strain CLN2, stronger effect = lower value
[79] = locus YPR025C, strain CCL1, stronger effect = lower value
[80] = locus YPR106W, strain ISR1, stronger effect = lower value
[81] = locus YPR111W, strain DBF20, stronger effect = lower value
[82] = strain NNK1, stronger effect = lower value
[83] = strain TSCII, stronger effect = lower value

Measured: normalized growth

NC(=O)c1ncn(C2OC(CO)C(O)C2O)n1 (stereo unspecified)
inactive: [1] 1.01 | [2] 1 | [3] 1 | [4] 0.996 | [5] 1.01 | [6] 1.03 | [7] 1.01 | [8] 1.01 | [9] 1.02 | [10] 1.02 | [11] 1

COc1cc2c(CCNC(C)=O)c[nH]c2cc1Cl
inactive: [1] 0.983 | [3] 1.03 | [4] 0.956 | locus YGR078C, strain PAC10, stronger effect = lower value 1.01 | [5] 1.01 | [6] 0.926 | [7] 0.989 | [8] 0.989 | [9] 1 | locus YNL322C, strain KRE1, stronger effect = lower value 0.998 | [10] 1.03 | [12] 0.996

O=S1(=O)N(CCN2CC=C(c3c[nH]c4cc(F)ccc34)CC2)c2cccc3c2N1CCC3
inactive: [1] 0.981 | [2] 0.987 | [3] 0.997 | locus YJR075W, strain HOC1, stronger effect = lower value 1 | [6] 0.851 | [7] 0.987 | [8] 0.994 | [9] 1.02 | [10] 0.958 | [11] 0.951 | [12] 0.977

N#CC(C#N)=Cc1c(-c2ccccc2Cl)[nH]c2ccccc12
inactive: [13] 0.968 | [14] 0.962 | [15] 0.965 | [16] 0.97 | [17] 0.969 | [18] 0.976 | [19] 0.972 | [20] 0.973 | [21] 0.975 | [22] 0.969 | [23] 0.919 | [24] 0.98 | [25] 0.931 | [26] 0.956 | [27] 0.901 | [28] 0.889 | [29] 0.93 | [30] 0.955 | [31] 0.96 | [32] 0.976 | [33] 0.924 | [34] 0.965 | [35] 0.907 | [36] 0.942 | [37] 0.938 | [39] 0.812 | [40] 0.932 | [41] 0.836 | [42] 0.971 | [43] 0.822 | [44] 0.958 | [45] 0.923 | [46] 0.956 | [47] 0.897 | [48] 0.902 | [49] 0.926 | [50] 0.918 | [51] 0.899 | [52] 0.967 | [53] 0.961 | [55] 0.905 | [56] 0.904 | [57] 0.886 | [58] 0.969 | [59] 0.919 | [60] 0.967 | [61] 0.96 | [62] 0.882 | [63] 0.966 | [64] 0.853 | [65] 0.974 | [66] 0.967 | [67] 0.84 | [68] 0.962 | [69] 0.87 | [70] 0.897 | [71] 1 | [72] 0.867 | [73] 0.968 | [74] 0.907 | [75] 0.905 | [76] 0.884 | [77] 0.973 | [79] 0.961 | [80] 0.954 | [81] 0.927 | [82] 0.959 | [83] 0.964
active: [38] 0.654 | [54] 0.821 | [78] 0.779

O=C(Nc1cc(Cl)ccc1O)c1ccccc1CSc1ccc(Cl)cc1
inactive: [13] 0.977 | [14] 0.984 | [15] 0.985 | [16] 0.98 | [17] 0.979 | [18] 0.986 | [19] 0.985 | [20] 0.989 | [21] 0.981 | [22] 0.988 | [23] 0.823 | [24] 0.983 | [25] 0.979 | [26] 0.976 | [27] 0.8 | [28] 0.749 | [29] 0.839 | [30] 0.981 | [31] 0.977 | [32] 0.979 | [34] 0.986 | [35] 0.794 | [36] 0.685 | [37] 0.571 | [39] 0.683 | [40] 0.652 | [41] 0.785 | [42] 0.981 | [43] 0.502 | [44] 0.922 | [45] 0.783 | [46] 0.987 | [47] 0.765 | [48] 0.647 | [49] 0.888 | [50] 0.835 | [52] 0.988 | [53] 0.784 | [55] 0.776 | [56] 0.763 | [57] 0.714 | [58] 0.981 | [59] 0.851 | [60] 0.983 | [61] 0.98 | [63] 0.97 | [64] 0.689 | [65] 0.97 | [66] 0.983 | [68] 0.986 | [69] 0.753 | [71] 0.861 | [72] 0.699 | [73] 0.975 | [74] 0.738 | [75] 0.747 | [76] 0.731 | [77] 0.981 | [79] 0.979 | [80] 0.979 | [81] 0.954 | [82] 0.961 | [83] 0.981
active: [33] 0.753 | [38] 0.29 | [51] 0.633 | [54] 0.52 | [62] 0.689 | [67] 0.565 | [70] 0.603 | [78] 0.551
